According to PubChem BioAssay:
Calls of active or inactive are those of the source.

Legend:
[1] = test system: PRMT1 (protein arginine N-methyltransferase 1); experiment: small molecules binding arginine methyltransferase PRMT1 – biochemical, small-molecule microarray, 635 nm fluorescence, primary screen (AID 1088); conditions: higher = more signal;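 further: binding of Prmt1 protein to compounds spotted on small-molecule microarray slides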
[2] = growth effects on S. cerevisiae YJM789 – YJM789 clinical isolate, OD600, 24 h, basal, primary screen (AID 1089); conditions: higher = more signal, called active from +8 up or from −8 down;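 further: growth of clinical yeast isolate S. cerevisiae YJM 789 seeded 1000 cells per well; test concentration not given here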
[3] = S. pombe growth modifiers, basal conditions – strain 972, OD600, 24 h, no modulator, primary screen (AID 1090);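 further: basal condition with compound alone and no growth modifier present; test concentration not given here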; conditions: S. pombe 972 growth, higher = more signal, called active from +8 up or from −8 down
[4] = budding yeast growth modifiers under rapamycin – strain BY4716, OD600, 96 h, primary screen (AID 1091); further: test concentration not given here; conditions: S. cerevisiae BY4716 + rapamycin, higher = more signal, called active from +8 up or from −8 down
[5] = target: Torsin-1A-interacting protein 2 (Homo sapiens) (UniProt Q8NFQ8); experiment: small molecules binding lysate-expressed LULL1 – cell lysate, human LULL1 lysate, 635/667 nm fluorescence, primary screen (AID 1092); conditions: small-molecule microarray, hLULL1 lysate binding, 635 nm fluorescence; higher = more signal;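 further: probe is lysate of COS7 cells overexpressing human LULL1; score merges per-feature 667 nm fluorescence with signal-to-noise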
[6] = optical density change of DRC41 E. coli – strain DRC41, OD650, 24 h, E. coli filamentation project, primary screen (AID 1093);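 further: MC1000 strain lacking acrAB efflux and sulA so SOS filamentation is blocked; test concentration not given here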; conditions: E. coli DRC41 growth, higher = more signal, called active from +8 up or from −8 down
[7] = probe aLefty2 binding to arrayed compounds – biochemical, biotinylated probe, 635/667 nm fluorescence, primary screen (AID 1094); conditions: small-molecule microarray, higher = more signal;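 further: score merges spot fluorescence near 667 nm with spot signal-to-noise ratio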
[8] = test system: Noggin (protein binding on small-molecule microarray); experiment: small molecules binding Noggin protein – biochemical, 635/667 nm fluorescence, primary screen (AID 1095); conditions: 635 nm fluorescence, higher = more signal;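 further: score merges 667 nm feature fluorescence with signal to noise over triplicate slides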
[9] = target: Neurogenic locus notch homolog protein 3 (Homo sapiens) (UniProt Q9UM47); experiment: small molecules binding NOTCH3 protein – biochemical, 635/667 nm fluorescence, primary screen (AID 1096); conditions: small-molecule microarray, 635 nm fluorescence, higher = more signal
[10] = probe aEGFR binding to arrayed compounds – biochemical, biotinylated probe, 635/667 nm fluorescence, primary screen (AID 1097); conditions: small-molecule microarray, higher = more signal;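 further: probe is a biotinylated anti-EGFR antibody binding compounds printed on slides; score combines fluorescence near 667 nm and signal to noise of each spot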
[11] = test system: Plasmodium falciparum Sir2 (PF13_0152, Sir2A); experiment: Plasmodium falciparum Sir2A binding compounds – biochemical, small-molecule microarray, 635 nm fluorescence, primary screen (AID 1098); conditions: fluorescence 635 nm, higher = more signal;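 further: score merges spot fluorescence intensity with its signal-to-noise ratio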
[12] = probe aDKK1 binding to arrayed compounds – biochemical, biotinylated probe, 635/667 nm fluorescence, primary screen (AID 1099); conditions: small-molecule microarray, higher = more signal;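 further: score merges 667nm spot fluorescence with signal to noise across triplicate slides; reference of the scale not given here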
[13] = probe aCHRDL2 binding to arrayed compounds – biochemical, biotinylated probe, 635/667 nm fluorescence, primary screen (AID 1100); conditions: small-molecule microarray, higher = more signal
[14] = change in splice reporter luminescence, either direction, cell-based, HEK293, spliceosome inhibition project, primary screen (AID 1101); conditions: HEK293 splicing luciferase reporter, 24 h, higher = more signal, called active from +8 up or from −8 down;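 further: HEK293 cells carrying a splicing-competent luciferase reporter gene; test concentration not given here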
[15] = target: Fibroblast growth factor 10 (Homo sapiens) (UniProt O15520); experiment: compounds binding fibroblast growth factor 10 – biochemical, small-molecule microarray, 635 nm fluorescence, primary screen (AID 1102); conditions: FGF10 binding, fluorescence 635 nm, higher = more signal
[16] = test system: glycogen synthase kinase-3 (GSK3A per assay name; protocol says GSK3B); experiment: compounds binding glycogen synthase kinase-3 – biochemical, small-molecule microarray, 635 nm fluorescence, GSK3A, primary screen (AID 1103); conditions: fluorescence 635 nm, higher = more signal; further: the record names both GSK3A and GSK3B
[17] = target: Epidermal growth factor receptor (Homo sapiens) (UniProt P00533); experiment: compounds binding epidermal growth factor receptor – biochemical, small-molecule microarray, 635 nm fluorescence, primary screen (AID 1104); conditions: EGFR binding, higher = more signal;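 further: score merges 667 nm emission intensity with spot signal to noise over triplicate slides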
[18] = target: Follistatin-related protein 3 (Homo sapiens) (UniProt O95633); experiment: compounds binding follistatin-related protein 3 – biochemical, small-molecule microarray, 635 nm fluorescence, primary screen (AID 1105); conditions: FSTL3 binding, higher = more signal;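 further: score merges emission near 667 nm and signal to noise per printed spot across three slides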
[19] = target: Dickkopf-related protein 1 (Homo sapiens) (UniProt O94907); experiment: small molecules binding DKK1 protein – biochemical, small-molecule microarray, 635 nm fluorescence scan, primary screen (AID 1106); conditions: higher = more signal;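 further: score merges emission near 667 nm with signal to noise over three replicate slides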
[20] = test system: Inhibin beta A chain (activin A); experiment: small molecules binding activin A – biochemical, small-molecule microarray, 635 nm fluorescence scan, primary screen (AID 1107); conditions: INHBA, higher = more signal;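 further: mouse activin A protein probed at 4.33 µg/mL on printed slides; score merges bound-protein fluorescence near 667 nm with spot signal-to-noise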

Sequence of Neurogenic locus notch homolog protein 3 (Homo sapiens) (Q9UM47 whole entry, looked up): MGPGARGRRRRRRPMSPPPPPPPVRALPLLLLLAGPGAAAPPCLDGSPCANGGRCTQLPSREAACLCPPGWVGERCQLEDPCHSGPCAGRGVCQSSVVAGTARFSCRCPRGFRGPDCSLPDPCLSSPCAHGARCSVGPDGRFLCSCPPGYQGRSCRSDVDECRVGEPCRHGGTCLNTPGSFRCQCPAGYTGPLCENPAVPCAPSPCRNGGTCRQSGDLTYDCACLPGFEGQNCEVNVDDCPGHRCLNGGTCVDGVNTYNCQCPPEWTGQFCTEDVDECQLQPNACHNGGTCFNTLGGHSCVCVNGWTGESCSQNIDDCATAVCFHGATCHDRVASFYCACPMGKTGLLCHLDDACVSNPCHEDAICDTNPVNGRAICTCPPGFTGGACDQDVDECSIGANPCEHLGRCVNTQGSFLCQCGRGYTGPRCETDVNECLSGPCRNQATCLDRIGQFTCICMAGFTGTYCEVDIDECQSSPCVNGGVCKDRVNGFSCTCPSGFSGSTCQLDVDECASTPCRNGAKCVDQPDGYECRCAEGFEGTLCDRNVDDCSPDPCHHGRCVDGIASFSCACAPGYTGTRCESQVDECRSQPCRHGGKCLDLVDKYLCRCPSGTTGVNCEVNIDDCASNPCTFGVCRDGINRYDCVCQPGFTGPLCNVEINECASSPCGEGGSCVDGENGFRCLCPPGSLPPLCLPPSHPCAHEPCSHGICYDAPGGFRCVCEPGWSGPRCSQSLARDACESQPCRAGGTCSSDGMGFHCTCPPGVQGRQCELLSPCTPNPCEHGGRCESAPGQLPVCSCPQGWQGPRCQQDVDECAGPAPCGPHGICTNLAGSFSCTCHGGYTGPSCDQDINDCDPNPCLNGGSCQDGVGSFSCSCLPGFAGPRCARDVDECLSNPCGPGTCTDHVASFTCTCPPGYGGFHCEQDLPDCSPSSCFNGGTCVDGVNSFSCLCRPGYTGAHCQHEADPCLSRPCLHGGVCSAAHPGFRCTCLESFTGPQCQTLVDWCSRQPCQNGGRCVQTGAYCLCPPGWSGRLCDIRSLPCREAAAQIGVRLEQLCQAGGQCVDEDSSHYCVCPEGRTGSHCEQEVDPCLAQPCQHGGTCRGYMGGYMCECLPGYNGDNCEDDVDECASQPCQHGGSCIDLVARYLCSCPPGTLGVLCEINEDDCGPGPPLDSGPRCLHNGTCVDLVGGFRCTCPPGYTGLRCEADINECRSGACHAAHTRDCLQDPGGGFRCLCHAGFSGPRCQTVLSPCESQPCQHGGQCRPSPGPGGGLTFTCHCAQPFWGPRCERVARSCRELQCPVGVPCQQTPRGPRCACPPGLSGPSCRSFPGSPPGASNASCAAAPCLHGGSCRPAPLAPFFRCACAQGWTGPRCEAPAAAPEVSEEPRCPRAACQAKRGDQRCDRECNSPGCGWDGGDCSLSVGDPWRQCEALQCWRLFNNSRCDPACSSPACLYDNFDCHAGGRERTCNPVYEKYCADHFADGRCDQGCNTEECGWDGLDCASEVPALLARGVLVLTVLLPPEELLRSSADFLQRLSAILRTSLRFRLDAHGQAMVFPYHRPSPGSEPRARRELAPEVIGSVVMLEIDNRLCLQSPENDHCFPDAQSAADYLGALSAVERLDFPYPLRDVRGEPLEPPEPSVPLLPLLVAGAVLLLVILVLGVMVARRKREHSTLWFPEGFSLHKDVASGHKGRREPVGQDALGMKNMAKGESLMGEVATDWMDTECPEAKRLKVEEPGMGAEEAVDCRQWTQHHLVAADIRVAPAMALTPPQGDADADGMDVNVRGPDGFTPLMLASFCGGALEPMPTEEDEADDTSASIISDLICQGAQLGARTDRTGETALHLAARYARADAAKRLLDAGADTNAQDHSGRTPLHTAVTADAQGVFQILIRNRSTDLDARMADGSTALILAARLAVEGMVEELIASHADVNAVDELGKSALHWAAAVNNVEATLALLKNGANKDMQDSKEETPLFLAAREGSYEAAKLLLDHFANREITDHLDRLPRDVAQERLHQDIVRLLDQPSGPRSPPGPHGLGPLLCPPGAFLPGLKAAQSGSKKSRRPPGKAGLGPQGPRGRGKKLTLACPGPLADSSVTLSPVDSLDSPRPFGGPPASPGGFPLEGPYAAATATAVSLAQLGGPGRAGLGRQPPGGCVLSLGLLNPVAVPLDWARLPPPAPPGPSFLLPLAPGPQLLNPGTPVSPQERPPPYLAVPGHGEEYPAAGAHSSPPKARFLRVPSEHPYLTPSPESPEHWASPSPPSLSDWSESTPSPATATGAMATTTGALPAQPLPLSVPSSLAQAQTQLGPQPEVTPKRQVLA
Sequence of Fibroblast growth factor 10 (Homo sapiens) (O15520 whole entry, looked up): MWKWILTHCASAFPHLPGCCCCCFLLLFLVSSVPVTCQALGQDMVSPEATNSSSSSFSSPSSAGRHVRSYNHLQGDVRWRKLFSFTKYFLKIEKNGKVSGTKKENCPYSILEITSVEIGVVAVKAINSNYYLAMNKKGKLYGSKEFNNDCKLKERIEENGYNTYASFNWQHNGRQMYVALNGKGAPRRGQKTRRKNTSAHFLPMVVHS
Sequence of Follistatin-related protein 3 (Homo sapiens) (O95633 whole entry, looked up): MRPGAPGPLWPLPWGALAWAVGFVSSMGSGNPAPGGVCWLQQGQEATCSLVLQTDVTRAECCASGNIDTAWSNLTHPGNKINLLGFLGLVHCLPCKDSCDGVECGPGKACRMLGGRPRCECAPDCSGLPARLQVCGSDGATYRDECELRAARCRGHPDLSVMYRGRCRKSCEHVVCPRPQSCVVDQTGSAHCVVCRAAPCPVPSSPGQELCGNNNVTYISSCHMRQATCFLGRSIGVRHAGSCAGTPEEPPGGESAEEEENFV
Sequence of Epidermal growth factor receptor (Homo sapiens) (P00533 whole entry, looked up): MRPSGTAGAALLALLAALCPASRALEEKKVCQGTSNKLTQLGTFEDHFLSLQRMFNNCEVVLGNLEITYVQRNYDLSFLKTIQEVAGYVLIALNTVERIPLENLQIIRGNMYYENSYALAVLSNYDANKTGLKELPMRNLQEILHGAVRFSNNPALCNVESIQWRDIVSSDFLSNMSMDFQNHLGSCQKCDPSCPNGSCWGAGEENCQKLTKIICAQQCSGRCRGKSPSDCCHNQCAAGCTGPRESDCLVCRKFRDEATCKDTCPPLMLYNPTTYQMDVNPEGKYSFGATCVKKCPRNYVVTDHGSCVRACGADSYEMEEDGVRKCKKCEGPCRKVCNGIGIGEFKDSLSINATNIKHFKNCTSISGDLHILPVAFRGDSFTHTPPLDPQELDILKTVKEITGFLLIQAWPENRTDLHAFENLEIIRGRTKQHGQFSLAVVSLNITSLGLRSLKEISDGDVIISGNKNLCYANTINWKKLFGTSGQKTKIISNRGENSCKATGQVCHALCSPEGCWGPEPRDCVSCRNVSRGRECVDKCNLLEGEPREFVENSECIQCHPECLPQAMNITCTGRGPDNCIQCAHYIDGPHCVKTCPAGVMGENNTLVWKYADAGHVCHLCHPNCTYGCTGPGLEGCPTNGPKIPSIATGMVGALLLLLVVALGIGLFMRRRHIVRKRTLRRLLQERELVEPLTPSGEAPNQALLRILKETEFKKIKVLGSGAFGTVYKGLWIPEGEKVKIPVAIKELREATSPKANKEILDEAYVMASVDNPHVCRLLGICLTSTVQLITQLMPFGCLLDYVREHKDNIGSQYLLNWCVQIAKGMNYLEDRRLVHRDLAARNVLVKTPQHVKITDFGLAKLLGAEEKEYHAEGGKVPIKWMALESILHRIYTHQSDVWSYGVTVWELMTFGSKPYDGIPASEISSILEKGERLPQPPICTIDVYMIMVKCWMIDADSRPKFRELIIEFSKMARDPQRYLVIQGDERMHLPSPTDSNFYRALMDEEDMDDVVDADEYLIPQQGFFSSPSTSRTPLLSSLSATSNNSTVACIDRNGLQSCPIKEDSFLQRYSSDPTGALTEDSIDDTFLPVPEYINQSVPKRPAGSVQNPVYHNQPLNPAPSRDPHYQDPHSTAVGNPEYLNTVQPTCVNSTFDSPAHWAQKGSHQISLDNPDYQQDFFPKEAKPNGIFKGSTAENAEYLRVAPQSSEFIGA
Sequence of Torsin-1A-interacting protein 2 (Homo sapiens) (Q8NFQ8 whole entry, looked up): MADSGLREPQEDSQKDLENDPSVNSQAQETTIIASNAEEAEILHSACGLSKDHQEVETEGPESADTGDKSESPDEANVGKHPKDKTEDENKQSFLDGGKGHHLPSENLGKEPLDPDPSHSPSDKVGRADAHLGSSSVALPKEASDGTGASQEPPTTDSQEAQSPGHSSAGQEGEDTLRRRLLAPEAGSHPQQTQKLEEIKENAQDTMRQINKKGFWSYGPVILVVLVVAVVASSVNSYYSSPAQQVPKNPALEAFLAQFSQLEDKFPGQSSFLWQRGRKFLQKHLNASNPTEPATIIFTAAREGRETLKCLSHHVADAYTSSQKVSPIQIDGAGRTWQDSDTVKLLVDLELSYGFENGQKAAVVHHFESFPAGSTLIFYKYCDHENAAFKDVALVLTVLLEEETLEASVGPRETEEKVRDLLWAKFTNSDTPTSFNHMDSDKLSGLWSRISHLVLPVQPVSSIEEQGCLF
Sequence of Dickkopf-related protein 1 (Homo sapiens) (O94907 whole entry, looked up): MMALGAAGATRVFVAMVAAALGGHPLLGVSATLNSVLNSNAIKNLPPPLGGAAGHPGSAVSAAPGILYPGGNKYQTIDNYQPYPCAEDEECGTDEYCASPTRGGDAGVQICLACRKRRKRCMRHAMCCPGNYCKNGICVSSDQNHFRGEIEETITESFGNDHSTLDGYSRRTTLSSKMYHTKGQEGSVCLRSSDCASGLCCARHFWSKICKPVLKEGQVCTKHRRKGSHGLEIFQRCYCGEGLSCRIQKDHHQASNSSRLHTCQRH

SMILES	composite z-score [1]	z-score [2]	z-score [3]	z-score [4]	composite z-score [5]	z-score [6]	composite z-score [7]	composite z-score [8]	composite z-score [9]	composite z-score [10]	composite z-score [11]	composite z-score [12]	composite z-score [13]	z-score [14]	composite z-score [15]	composite z-score [16]	composite z-score [17]	composite z-score [18]	composite z-score [19]	composite z-score [20]
CCc1cc2c(nc1CC)CCN(CCC(C)=NO[C@H](C)c1cn([C@H](CO)Cc3ccccc3)nn1)C2	1.05	-0.563 (inactive)	-0.484 (inactive)	-0.112 (inactive)	0.461	-0.0004 (inactive)	0.0336	0.336	-0.171	-0.142	0.536	-0.144	-0.0059	-0.0554 (inactive)	0.0168	0.0291	0.1	0.11	0.274	1.3
O=C(C=Cc1ccc2c(c1)OCO2)c1ccc(F)cc1	-0.458	-0.935 (inactive)	-15.1 (active)	3.87 (inactive)	-0.779	0.704 (inactive)	-0.132	0.87	0.142	0.131	0.818	-0.136	-0.459	-0.603 (inactive)	0.498	-0.296	0.549	0.801	1.52	0.239
CC(C)=CCCC(C)=CCON=C1C[C@@H](O)[C@@H](O)[C@@H]2[C@@H]3C(=O)N(c4ccc(F)cc4F)C(=O)[C@@H]3CC[C@H]12	1.54	-0.912 (inactive)	-0.964 (inactive)	-1.53 (inactive)	2.05	-0.159 (inactive)	-0.0413	0.819	1.09	-0.0372	0.176	-0.016	-0.428	-0.956 (inactive)	0.0906	0.349	0.531	1.08	0.612	0.342
O=c1n(-c2ccccc2)c(=O)n2n1CC[C@@H]1C(=NOCc3ccccc3)[C@H]3O[C@H]3[C@@H](O)[C@@H]12	-0.955	-0.434 (inactive)	-0.326 (inactive)	-0.871 (inactive)	-0.0733	-0.619 (inactive)	-0.274	-0.131	0.116	-0.0531	-0.494	-0.31	-0.393	0.491 (inactive)	0.334	-0.864	-0.0683	-0.136	0.0228	0.168
C#CCCCON=C1C[C@@H](O)[C@@H](O)[C@@H]2[C@@H]3C(=O)N(CCC(=O)OCC)C(=O)[C@@H]3CC[C@H]12	1.48	-1.64 (inactive)	-1.32 (inactive)	-0.947 (inactive)	1.28	0.299 (inactive)	-0.104	0.4	1.1	-0.0419	1	0.286	-0.491	-1.79 (inactive)	0.628	0.814	0.542	1.16	0.389	-0.422
COc1cc(O)c(C(=O)C=Cc2ccc3c(c2)OCO3)c(OC)c1	-0.825	1.11 (inactive)	0.561 (inactive)	2.26 (inactive)	-0.862	0.75 (inactive)	-0.127	0.257	0.124	-0.113	0.188	-0.323	-0.379	-0.00405 (inactive)	0.772	-0.729	-0.229	-0.0642	0.115	0.551
C[C@@H](c1ccccc1)N1C(=O)[C@H]2[C@H]3[C@H](O)[C@H](O)CC(=NO[C@@H]4O[C@H](CO)[C@@H](O)[C@H](O)[C@H]4O)[C@H]3CC[C@H]2C1=O	-0.997	-0.264 (inactive)	1.06 (inactive)	0.749 (inactive)	0.288	0.466 (inactive)	-0.0928	0.587	0.675	-0.0223	0.249	-0.155	-0.546	0.0641 (inactive)	0.559	0.783	0.425	1.03	0.44	0.0882
COC(=O)[C@@H]1CC[C@H](C)[C@@H](c2ccc(C)cc2)N1C(=O)c1ccc(C=NO[C@@H](C)c2cn([C@H](CO)Cc3ccccc3)nn2)cc1	1.44	0.76 (inactive)	0.249 (inactive)	1.25 (inactive)	1.57	1.35 (inactive)	-0.126	1.19	1.1	0.24	1.03	-0.0212	-0.925	-0.746 (inactive)	1.09	1.16	0.797	1.17	1.22	-0.116
COc1cccc([C@H]2Oc3ccc(OC)cc3C(=NO[C@H](C)c3cn([C@H](CO)Cc4ccccc4)nn3)[C@@H]2O)c1	0.203	-1.77 (inactive)	0.226 (inactive)	-1.21 (inactive)	0.202	0.928 (inactive)	-0.126	0.259	-0.657	-0.188	-0.42	-0.561	-0.0229	0.397 (inactive)	0.0546	-0.617	-0.0537	-0.0403	-0.28	0.548
CO[C@@H]1COC(=O)CC=C[C@H](C)[C@H](OC)COC(=O)[C@H](C)NC(=O)CC=C[C@H]1C	1.53	0.419 (inactive)	-0.245 (inactive)	0.329 (inactive)	-0.207	1.2 (inactive)	-0.228	1.83	0.273	-0.0109	0.657	-0.546	-1.31	0.671 (inactive)	0.616	0.918	0.745	1.44	1.18	1.74
